ALOX12 inh = ALOX12 (human) lipoxygenase inhibition. P18054. purified 12hLO, xylenol orange hydroperoxide absorbance. Potency, µM (highest dose often 108 µM), for the others: at the highest dose activity change, negative = inhibition, most hits filed as inhibitors. 1.1% of 580,000 active. AID 1671190
Target sequence (P18054 whole entry, looked up): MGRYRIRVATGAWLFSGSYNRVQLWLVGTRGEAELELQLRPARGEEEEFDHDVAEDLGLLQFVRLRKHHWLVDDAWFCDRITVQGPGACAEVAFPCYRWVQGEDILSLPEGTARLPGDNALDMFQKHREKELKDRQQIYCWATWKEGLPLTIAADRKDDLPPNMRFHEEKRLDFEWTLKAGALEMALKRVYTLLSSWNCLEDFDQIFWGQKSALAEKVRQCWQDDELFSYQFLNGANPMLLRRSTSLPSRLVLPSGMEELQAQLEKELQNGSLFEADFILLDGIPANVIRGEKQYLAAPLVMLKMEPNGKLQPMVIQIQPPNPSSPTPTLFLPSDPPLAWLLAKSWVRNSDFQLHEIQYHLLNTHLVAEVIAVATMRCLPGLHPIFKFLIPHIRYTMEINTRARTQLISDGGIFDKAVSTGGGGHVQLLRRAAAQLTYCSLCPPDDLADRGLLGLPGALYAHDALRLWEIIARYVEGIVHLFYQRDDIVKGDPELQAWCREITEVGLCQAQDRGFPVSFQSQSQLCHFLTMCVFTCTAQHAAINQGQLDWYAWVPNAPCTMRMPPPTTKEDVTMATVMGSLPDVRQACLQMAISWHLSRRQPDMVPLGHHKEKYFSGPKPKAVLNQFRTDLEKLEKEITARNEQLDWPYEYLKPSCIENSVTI
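Hydroperoxide product was detected by ferrous iron/xylenol orange as the 573 to 405 nm absorbance ratio. Arachidonic acid at 40 uM (final) was turned over for 30 min at room temperature by 150 nM human 12hLO, pH 7.0 Hepes buffer, after 15 min compound preincubation.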
TDP1 cell noCPT = qHTS for Inhibitors of human tyrosyl-DNA phosphodiesterase 1 (TDP1): qHTS in cells in absence of CPT. Potency, µM (doses to about 46.2 µM), for inactives: at the highest dose activity change, negative = growth inhibition, usual class: inhibitors. 15% of 420,000 active. DT40 Tdp1-/- hTDP1 cells, no CPT, ATP luminescence, 48 h; further: nearly all actives have a fitted effect of over 55% in size
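Seeded 400 DT40-hTDP1 cells/well (vehicle DMSO, no 20 nM CPT); pinned compounds; ≥48 hr at 37 °C; CellTiter-Glo luminescence as viability measure.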
VP16 counter = inhibits Gal4-VP16 luciferase reporter, ROR gamma counter-screen | AID 2546 | 3.5% of 310,000 active | Potency, µM (doses to about 53.6 µM), for inactives: at the top dose activity, negative = inhibition, actives largely listed as inhibitors | Drosophila S2 Gal4-VP16 UAS-luciferase, luminescence, 20 h;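 further: Gal4-VP16 expression switched on by copper sulfate through the metallothionein promoter; nearly all actives have a fitted effect of over 50% in size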
RORgamma inh = ROR gamma (mouse) transcription inhibition; P51450; Potency, µM (titrated, usually from 53.6 µM), for inactives: at the highest dose activity change, negative = inhibition, actives largely listed as inhibitors; Drosophila S2 Gal4-RORgamma UAS-luciferase reporter, 20 h; 5.4% of 310,000 active; further: nearly all actives have a fitted effect of over 60% in size
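Stable Schneider cell line, Gal4 DNA-binding domain fused to ROR gamma, UAS-luciferase. Cmpd 1 hr RT → CuSO4 700 uM final → 20 hr RT → luciferase reagent 10 min → luminescence.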
TDP1 cell CPT = growth inhibition of DT40 Tdp1-/-;hTDP1 cells with camptothecin (screen for TDP1 inhibitors). chicken DT40 Tdp1-/-;hTDP1 cells + 20 nM CPT, ATP luminescence, 48 h. 12% of 420,000 active. Potency, µM (series often up to 46.2 µM), for the others: at the top dose activity change, negative = growth inhibition, most hits filed as inhibitors; further: nearly all actives have a fitted effect of over 55% in size
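Chicken DT40 Tdp1-/- cells complemented with human TDP1, 400 cells/well, exposed to compounds plus 20 nM camptothecin for at least 48 h at 37 C; viability read as ATP content by CellTiter-Glo luminescence.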
ELG1 repair inh = ELG1-dependent DNA repair inhibition | HEK293T ELG1-luciferase reporter, luminescence, 16 h; DNA damage induced by 5-fluorouridine | Potency, µM (series often up to 46.1 µM), without a hit: top-dose activity change, negative = inhibition, most hits filed as inhibitors | 2.3% of 330,000 active | AID 504467; further: nearly all actives have a fitted effect of over 55% in size
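5-Fluorouridine DNA damage + compound/DMSO, 2,000 cells/well, 16 h, 37 °C/5% CO2. ONE-Glo, 30 min RT, luminescence. Readout = decrease in reporter signal.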
An asterisk follows results filed as active; [ ] = dose if it differs, or a comment. An excerpt weighted towards active compounds, which were near 15% of everything screened. The call rests on the fitted dose curve; in most records, active means well fitted curve in the direction sought with a large enough effect; inconclusive means small, poorly fitted or top-dose-only effect, or another doubt; inactive means no such curve, though single readings can be large; an effect the other way counts as inactive or inconclusive. On the % scale 0 is the no-effect control and ±100 the full control effect; potency means the concentration at half of the fitted maximal effect.

`O=C(Nc1ccccc1O)c1cc(S(=O)(=O)N2CCCC2)ccc1Cl` gave ALOX12 inh inconclusive, TDP1 cell noCPT 21µM* and TDP1 cell CPT inconclusive.
COc1ccc(C(=O)NCC(=O)N/N=C/c2ccco2)cc1OC was read as ALOX12 inh -2%, TDP1 cell noCPT 4%, VP16 counter 9%, RORgamma inh 3%, TDP1 cell CPT inconclusive and ELG1 repair inh 21%.
`CC(=O)C1CCC2C3CC=C4CC(SC(=N)N)CCC4(C)C3CCC12C` (configuration not stated) gave ALOX12 inh inconclusive, TDP1 cell noCPT 8.2µM* and TDP1 cell CPT 13µM*.
`Clc1cccc(Cl)c1Cn1cnc2c(N3CCCCCC3)ncnc21` gave ALOX12 inh -23%, TDP1 cell noCPT 10µM*, VP16 counter 13%, RORgamma inh -44%, TDP1 cell CPT 18µM* and ELG1 repair inh inconclusive.
`Cc1cc(C)c(C#N)c(SCC(=O)NC(C)(C)C)n1` gave ALOX12 inh 8%[57.4 µM], TDP1 cell noCPT -2%, VP16 counter -1%, RORgamma inh 5%, TDP1 cell CPT 11% and ELG1 repair inh inconclusive.
Screening Cc1ccc(-n2ncc(C(=O)N3CCN(c4cccc(C)c4C)CC3)c2C2CCNCC2)c(C)c1 returned ALOX12 inh 1%, TDP1 cell noCPT 16µM* and TDP1 cell CPT 8.2µM*.
Screening CC(=O)Nc1ccc(CNc2nc(NCC3CC3)nc3ccsc23)cc1 returned ALOX12 inh inconclusive, TDP1 cell noCPT inconclusive and TDP1 cell CPT 18µM*.
Screening CCCOC(=O)c1cccc(Nc2nc(CCC)cc(=O)[nH]2)c1 returned ALOX12 inh -24%, TDP1 cell noCPT 15µM* and TDP1 cell CPT 16µM*.
For CCOc1ccccc1CN1CCCCCCNC(=O)CC1c1ccccc1 (configuration not stated) the results were ALOX12 inh 10%.
Screening O=C1c2c(nc(CNCc3cccc(Cl)c3)n2Cc2ccccc2)NCCN1Cc1ccccc1 returned ALOX12 inh 41%.
`COC[C@H]1NC(=O)CC[C@H]1C(=O)NCCCc1ccccc1` gave ALOX12 inh 12%.
Screening COCCNC(=O)[C@@H]1C[C@H](Oc2ccccc2)CN1C(=O)CCc1c(C)nn(C)c1C returned ALOX12 inh 18%.
For O=C(Nc1ccc2nsnc2c1)N1CCCCCC1 the results were ALOX12 inh 0%, TDP1 cell noCPT -2%, VP16 counter 11%, RORgamma inh inconclusive, TDP1 cell CPT -22% and ELG1 repair inh inconclusive.
COc1ccc2cnn(CC(=O)N(C)Cc3ccccc3)c(=O)c2c1OC was read as ALOX12 inh 12%.
For COc1cc(OC)cc(C(=O)NCC(=O)OCC(=O)/C=C2/N(C)c3ccccc3C2(C)C)c1 the results were ALOX12 inh -7%, TDP1 cell noCPT 16µM*, VP16 counter 18µM*, RORgamma inh -12%, TDP1 cell CPT inconclusive and ELG1 repair inh 5%.
`COc1cccc2cc(-c3cc(=O)oc4ccc(C(C)C)cc34)oc12` gave ALOX12 inh -3%.
Screening CC(C)(O)CCc1c(-c2ccc(O)cc2O)oc2c3c(cc(O)c2c1=O)OC(C)(C)C=C3 returned ALOX12 inh 45µM*, TDP1 cell noCPT 16µM* and TDP1 cell CPT 12µM*.
Cc1ccc2c(c1)N=C(c1ccccc1)CC(C(Cl)Cl)=N2 was read as ALOX12 inh inconclusive, TDP1 cell noCPT inconclusive, VP16 counter inconclusive, RORgamma inh 11µM*, TDP1 cell CPT inconclusive and ELG1 repair inh inconclusive.
For CC(=O)N1CCN(c2ccc(NC(=O)c3ccccc3Cl)cc2)CC1 the results were ALOX12 inh inconclusive, TDP1 cell noCPT inconclusive, VP16 counter 3%, RORgamma inh 6%, TDP1 cell CPT -7% and ELG1 repair inh 0%.
For Cc1ccc(NC(=O)CC2Oc3ccc(C)cc3NC2=O)c(C)c1 (configuration not stated) the results were ALOX12 inh -15%, TDP1 cell noCPT 21µM*, VP16 counter 13%, RORgamma inh -1%, TDP1 cell CPT inconclusive and ELG1 repair inh -23%.
`CCCN(C(=O)Cn1cnc2sc(C)c(S(=O)(=O)N3CCN(c4ncccn4)CC3)c2c1=O)c1cccc(C)c1` gave ALOX12 inh inconclusive, TDP1 cell noCPT 15µM* and TDP1 cell CPT -26%.
Screening O=S(=O)(Nc1ccc(Br)cc1)c1cccc2cccnc12 returned ALOX12 inh 2%, TDP1 cell noCPT inconclusive, VP16 counter 5%, RORgamma inh 3%, TDP1 cell CPT -12% and ELG1 repair inh 0%.
`CSc1nc(C(=O)N2CCCC(N3CCN(c4ccccc4C)CC3)C2)cs1` (configuration not stated) gave ALOX12 inh 0%, TDP1 cell noCPT 18µM*, VP16 counter -16%, RORgamma inh 36%, TDP1 cell CPT 21µM* and ELG1 repair inh inconclusive.
CC(C)c1ccc(-n2nnnc2C2(Nc3ccccc3)CCCC2)cc1 was read as ALOX12 inh 52%.
`COC(=O)c1c(NC(=O)CSc2nc3ccc(C)cc3[nH]2)sc2c1CCC2` gave ALOX12 inh -2%.
For COc1ccc(N(CC(=O)NCc2ccccc2)S(=O)(=O)c2c(C)n[nH]c2C)cc1 the results were ALOX12 inh -1%, TDP1 cell noCPT -3%, VP16 counter 5%, RORgamma inh 4%, TDP1 cell CPT 21µM* and ELG1 repair inh 12%.

Bioassay records from PubChem BioAssay.
